PubChem BioAssay (NCI)
This is part of a sample that, as a whole, favours compounds with a hit. Of some 83,000 tested, about 20% had one in any assay.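 For each line, cells grew in 96-well plates with the test compound present at a single concentration for 48 hours.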 Unmarked numbers belong to inactive results. How the source made its calls: active means growth percent below 10; inactive means the rest.

tested on: EKVX NSCLC; assay: NCI-60 one-dose screen, 48 h (100 = growth as untreated, 0 = no growth, -100 = all killed); settings: 10 µM unless noted

| SMILES | growth [%] |
| --- | --- |
| CCC(c1ccccc1)C(CC)c1ccc(O)c(O)c1 (centres undefined) | 107 |
| CN1CCN(c2ccc3nc(-c4ccc5nc(-c6ccc(OCCC(C)(C)C)cc6)[nH]c5c4)[nH]c3c2)CC1 | 52.8 |
| NC(N)=Nc1ccc(S(=O)(=O)O)cc1 | 110 |
| O=C(/C=C/c1cc2ccccc2[nH]c1=O)/C=C/c1cc2ccccc2[nH]c1=O | 47.3 |
| Nc1ccc(Nc2nccc(-c3ccc4ccccc4c3)n2)cc1 | 61 |
| C=C1CCC2C3(C)COC(c4ccc(OC)cc4Br)OC3CCC2(C)C1/C=C/C1=CCOC1=O (centres undefined) | 44.2 |
| CCC(=O)Oc1ccc(/C(=C(\C)c2ccccc2)c2ccc(OCCN(CC)CC)cc2)cc1 | 103 |
| CC(=O)/C(=C/c1cccc(Cl)c1)C(=O)c1ccccc1 | 98.6 |
| NS(=O)(=O)c1ccc(-n2ncc3c(=O)[nH]c(CN4CCN(c5cc6c(cc5F)c(=O)c(C(=O)O)cn6C5CC5)CC4)nc32)cc1 | 92.6 |
| COc1ccc(-c2nn(-c3ccccc3)cc2/C=C2\SC(=O)NC2=O)cc1 | 85.2 |
| O=C(COc1cccc(/C=C2/Oc3ccccc3C2=O)c1)Nc1nccs1 | 74.7 |
| CN1CCN(Cc2ccc(NC(=O)c3[nH]ncc3Nc3ncnc4sccc34)cc2)CC1 | 16.1 |
| CC1=N/C(=C\c2cccc(Br)c2)C(=O)O1 | 99.5 |
| COc1cc(C(=O)/C=C/c2c(C)n([O-])c3ccc(C)cc3[n+]2=O)cc(OC)c1OC | 50.8 |
